This assay addresses Epidermal growth factor receptor (Homo sapiens) (UniProt P00533). As to the kind of experiment: Assay for Inhibitors of the ERK Signaling Pathway using a Homogeneous Screening Assay: EGFR T790M Kinase Inhibition. From the text: qHTS Assay for Inhibitors of the ERK Signaling Pathway using a Homogeneous Screening Assay
NIH Chemical Genomics Center [NCGC]
NIH Molecular Libraries Screening Centers Network [MLSCN]
Assay Submitter (PI): Dr. Wei Zheng, NCGC/NIH
The Ras/extracellular-signal-regulated kinase (ERK) mitogen activated protein (MAP) kinase signaling pathway (ERK1/2 cascade) plays is a key role in transmitting signals from the cell surface to the nucleus (Nishida and Gotoh 1993; Chang and Karin, 2001). The cascade is initiated by the small G-protein Ras, which recruits Raf […], where activation occurs. Alternatively, this pathway can be activated by elevating intracellular cAMP.
Activation of the ERK pathway is essential in increased cell division and cell survival. Sustained and constitutive activation of the ERK pathway, however, has been linked to uncontrolled cell proliferation, increased cell survival, and tumor progression. Thus, the ERK has been as an attractive target for cancer chemotherapy in the past few years (Sebolt-Leopold and Herrera, 2004). […]
The HTRF kinase assay (components supplied as kit by Cisbio) was chosen for the EGFR and EGFR mutant enzyme assays that applied the time resolved fluorescence resonance energy transfer (TR-FRET) principle. […]

Inconclusive results are not listed. Active and inactive are the calls of the source. The call rests on the fitted dose curve; in most records, active means well fitted curve in the direction sought with a large enough effect; inconclusive means small, poorly fitted or top-dose-only effect, or effect the other way, or another doubt; inactive means no such curve, though single readings can be large or run the other way.

Sequence of Epidermal growth factor receptor (Homo sapiens) (P00533 whole entry T790M, looked up): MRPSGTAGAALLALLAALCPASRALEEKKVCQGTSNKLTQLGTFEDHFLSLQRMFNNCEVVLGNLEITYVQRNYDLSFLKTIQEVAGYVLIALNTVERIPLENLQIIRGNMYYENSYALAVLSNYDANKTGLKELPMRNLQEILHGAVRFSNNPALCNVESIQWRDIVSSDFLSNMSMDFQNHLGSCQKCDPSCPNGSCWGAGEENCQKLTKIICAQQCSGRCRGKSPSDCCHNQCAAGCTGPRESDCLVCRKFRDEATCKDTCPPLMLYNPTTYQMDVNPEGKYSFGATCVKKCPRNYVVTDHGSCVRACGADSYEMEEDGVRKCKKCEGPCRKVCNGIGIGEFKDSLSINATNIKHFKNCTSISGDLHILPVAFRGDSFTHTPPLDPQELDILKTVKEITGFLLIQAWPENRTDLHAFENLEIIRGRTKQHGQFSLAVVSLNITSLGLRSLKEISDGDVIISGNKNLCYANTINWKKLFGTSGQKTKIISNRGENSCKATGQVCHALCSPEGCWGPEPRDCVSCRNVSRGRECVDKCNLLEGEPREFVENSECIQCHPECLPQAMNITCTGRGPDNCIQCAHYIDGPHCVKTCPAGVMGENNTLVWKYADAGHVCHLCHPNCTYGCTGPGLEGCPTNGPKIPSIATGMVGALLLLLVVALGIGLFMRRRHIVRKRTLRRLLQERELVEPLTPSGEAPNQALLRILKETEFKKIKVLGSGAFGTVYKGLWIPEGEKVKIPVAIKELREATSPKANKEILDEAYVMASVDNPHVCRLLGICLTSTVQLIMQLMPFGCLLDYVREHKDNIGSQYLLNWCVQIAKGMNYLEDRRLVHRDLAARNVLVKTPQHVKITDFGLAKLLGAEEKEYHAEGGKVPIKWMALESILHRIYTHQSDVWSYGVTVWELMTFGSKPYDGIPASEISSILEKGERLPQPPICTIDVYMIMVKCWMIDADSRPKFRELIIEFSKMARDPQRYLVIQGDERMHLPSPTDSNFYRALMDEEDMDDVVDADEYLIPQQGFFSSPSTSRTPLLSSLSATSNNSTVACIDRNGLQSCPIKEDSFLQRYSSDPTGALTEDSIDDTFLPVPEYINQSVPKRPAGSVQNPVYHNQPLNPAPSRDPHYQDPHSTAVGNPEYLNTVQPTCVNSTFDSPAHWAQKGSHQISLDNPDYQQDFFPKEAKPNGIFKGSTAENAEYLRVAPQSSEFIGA

For `CCn1nc(-c2ccccc2)nc2c(=O)n(C)c(=O)nc1-2`, the compound was classed as inactive.

On to `Cc1nc2c(=O)n(C)c(=O)nc-2n(C)n1`, for which the compound was classed as inactive.

The values above are taken from PubChem BioAssay AID1729 (National Center for Advancing Translational Sciences (NCATS), 2009).
